# Experimental data reported in the supplement of paper PMC10503962.
# Tested on: Trichuris muris adult worms
# Test: mean motility score (Paragon pixel variance) of adult worms (arbitrary units); higher = more motile worms, i.e. less anthelmintic effect; extreme values may be limits of the assay
# Settings: 100 µM; 24 h
# Description: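 Primary ex vivo screen of 409 approved drugs against adult Trichuris muris worms: one worm per well in RPMI-1640 with penicillin/streptomycin, 100 µM drug in 1% DMSO, 37 °C, 5% CO2 for 24 h. Motility was recorded with INVAPP (200-frame movies) and scored with the Paragon pixel-variance algorithm. Values are means of triplicate wells run on three occasions; levamisole was the positive control and DMSO the negative control.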
row,Structure (SMILES),mean motility score
1,COc1cc(C(=O)NS(=O)(=O)c2ccccc2C)ccc1Cc1cn(C)c2ccc(NC(=O)OC3CCCC3)cc12 [zafirlukast],0
2,CC(=O)c1c(C)c2cnc(Nc3ccc(N4CCNCC4)cn3)nc2n(C2CCCC2)c1=O [palbociclib],1970
3,C[C@@H]1C[C@H]2[C@@H]3CCC4=CC(=O)C=C[C@]4(C)[C@@]3(F)[C@@H](O)C[C@]2(C)[C@H]1C(=O)CO [desoximetasone],772
4,CC(=O)N1CCN(c2ccc(OC[C@@H]3CO[C@@](Cn4ccnc4)(c4ccc(Cl)cc4Cl)O3)cc2)CC1 [ketoconazole],1360
5,CNC1(C)[C@H]2CC[C@H](C2)C1(C)C.Cl (stereo not given in full) [mecamylamine hydrochloride],3150
6,COc1ccc(C(Cl)=C(c2ccc(OC)cc2)c2ccc(OC)cc2)cc1 [chlorotrianisene],2530
7,Nc1ncnc2c1ncn2[C@@H]1O[C@H](CO)[C@@H](O)[C@H]1O [adenosine],3520
8,CN(C)CCC=C1c2ccccc2CCc2ccccc21.Cl [amitriptyline hydrochloride],0
9,CCCc1nc(C)c2c(=O)nc(-c3cc(S(=O)(=O)N4CCN(CC)CC4)ccc3OCC)[nH]n12 [vardenafil],2160
10,CCOc1ccccc1OCCN[C@H](C)Cc1ccc(OC)c(S(N)(=O)=O)c1.Cl [tamsulosin hydrochloride],2890
11,CC1=NS(=O)(=O)c2cc(Cl)ccc2N1 [diazoxide],3260
12,CC[C@H](Nc1ncnc2[nH]cnc12)c1nc2cccc(F)c2c(=O)n1-c1ccccc1 [idelalisib],3590
13,COc1ccc(/C=C/C(=O)Nc2ccccc2C(=O)O)cc1OC [tranilast],1720
14,Cc1cn(-c2cc(NC(=O)c3ccc(C)c(Nc4nccc(-c5cccnc5)n4)c3)cc(C(F)(F)F)c2)cn1 [nilotinib],2370
15,Cc1ccc(NC(=O)c2ccc(CN3CCN(C)CC3)cc2)cc1Nc1nccc(-c2cccnc2)n1 [imatinib],3600
16,NC(CO)(CO)CO [tromethamine],2770
17,COc1ccccc1N1CCN(CCCNc2cc(=O)n(C)c(=O)n2C)CC1 [urapidil],2810
18,C(=C\c1ccccc1)/CN1CCN(C(c2ccccc2)c2ccccc2)CC1 [cinnarizine],1640
19,N=C(N)NCCC[C@H](N)C(=O)O [arginine],2980
20,C[C@H]1O[C@@H](n2cc(F)c(=O)[nH]c2=O)[C@H](O)[C@@H]1O [doxifluridine],2010

row,Structure (SMILES),mean motility score
1,CNCCC=C1c2ccccc2CCc2ccccc21 [nortriptyline],911
2,N[C@@H](Cc1c[nH]c2ccc(O)cc12)C(=O)O [oxitriptan],3310
3,O=C(O)COc1ccc(C(=O)c2cccs2)c(Cl)c1Cl [ticrynafen],3440
4,CN1CCC[C@H]1c1cccnc1 [nicotine],0
5,O=C(O)/C=C/C(=O)O [fumaric acid],3100
6,C#C[C@]1(O)CC[C@H]2[C@@H]3CCc4cc(O)ccc4[C@H]3CC[C@@]21C [ethinyl estradiol],3320
7,CSCC[C@H](N)C(=O)O [methionine],3180
8,CN(C)c1nc(N(C)C)nc(N(C)C)n1 [altretamine],3430
9,C[C@@H]1[C@H](O)[C@@H](C)/C=C/C=C/C=C/C=C/C=C/C=C/C=C/[C@H](O[C@@H]2O[C@H](C)[C@@H](O)[C@H](N)[C@@H]2O)C[C@@H]2O[C@](O)(C[C@@H](O)C[C@@H](O)[C@H](O)CC[C@@H](O)C[C@@H](O)CC(=O)O[C@H]1C)C[C@H](O)[C@H]2C(=O)O [amphotericin B],656
10,O=C1NCCN1CCN1CCC(c2cn(-c3ccc(F)cc3)c3ccc(Cl)cc23)CC1 [sertindole],0
11,CN(C)CCCN1c2ccccc2Sc2ccc(Cl)cc21 [chlorpromazine],0
12,CCc1c2c(nc3ccc(OC(=O)N4CCC(N5CCCCC5)CC4)cc13)-c1cc3c(c(=O)n1C2)COC(=O)[C@]3(O)CC [irinotecan],2280
13,Nc1ccc(S(N)(=O)=O)cc1 [sulfanilamide],2370
14,CNC[C@H](O)c1cccc(O)c1 [phenylephrine],3950
15,CC(=O)Nc1c(I)c(NC(C)=O)c(I)c(C(=O)O)c1I [diatrizoic acid],1110
16,O=c1[nH]c(=O)n([C@H]2C[C@H](O)[C@@H](CO)O2)cc1F [floxuridine],2280
17,COC(=O)[C@H]1[C@H]2C[C@@H]3c4[nH]c5cc(OC)ccc5c4CCN3C[C@H]2C[C@@H](OC(=O)c2cc(OC)c(OC)c(OC)c2)[C@@H]1OC [reserpine],2180
18,C[C@](N)(Cc1ccc(O)c(O)c1)C(=O)O [methyldopa],4060
19,CCC(NC(C)C)C(O)c1ccc(O)c2nc(O)ccc12.Cl (stereo not given) [procaterol hydrochloride],2060
20,C/C=C(/C(=C/C)c1ccc(O)cc1)c1ccc(O)cc1 [dienestrol],3590
